Data taken from PubChem BioAssay (Tox21).
Inconclusive results are not listed. Activity calls are given as the source filed them. Unless noted, calls follow the shape of the dose curve; as a rule, active = well fitted curve in the direction sought with a large enough effect in the repeat runs; inconclusive = weak or mixed curves; inactive = no such curve, though single readings can be large; an effect the other way counts as inactive or inconclusive.

How the values were obtained:
[1] = qHTS assay to identify small molecule agonists of the estrogen receptor alpha (ER-alpha) signaling pathway in the presence of an antagonist - cell viability counter screen (AID 1259386); details: VM7Luc4E2 viability, CellTiter-Fluor fluorescence, 22 h; series mostly up to 92.4 µM;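 also: cells exposed to compounds for 22 h at 37 °C before the viability read; nearly all actives have a fitted effect of over 30% in size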; also: potency is read from the fitted curve at half-maximal effect
Outline: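 The test measures whether compounds kill ER-alpha reporter cells (VM7Luc4E2) under antagonist co-treatment (ICI-182,780, 10.0nM). Fluorescence from CellTiter-Fluor is read after a 22hr exposure.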

[2] = qHTS assay to identify small molecule antagonists of the progesterone receptor (PR) signaling pathway - cell viability counter screen (AID 1346798); details: PR-UAS-bla HEK293T viability, CellTiter-Glo luminescence, 16 h; series mostly up to 92.4 µM; also: % is scaled to controls: 0 for no effect and ±100 for the full control effect; nearly all actives have a fitted effect of over 50% in size
Outline: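 Measures cytotoxicity in parallel with the PR antagonist reporter read: HEK293T PR-UAS-bla cells get compound and R5020 for 16 hr, and remaining viable cells are quantified by CellTiter-Glo luminescence.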

[3] = qHTS assay to identify small molecule antagonists of the TGF-beta/Smad signaling pathway - cell viability counter screen (AID 1346824); details: SBE-bla HEK293T viability, CellTiter-Glo luminescence; series mostly up to 76.8 µM; also: % is scaled to controls: 0 for no effect and ±100 for the full control effect; nearly all actives have a fitted effect of over 50% in size
Outline: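 SBE-bla HEK 293T cells were plated overnight at 37 C, then given compounds in DMSO plus TGF-beta1 (added as 0.25 ng/mL solution) for 5 hr. After the bla read, CellTiter-Glo was added to the same wells and luminescence read after 30 min at room temperature.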

[4] = qHTS assay to identify small molecule agonists of the TGF-beta/Smad signaling pathway - cell viability counter screen (AID 1346829); details: SBE-bla HEK293T viability, CellTiter-Glo luminescence, 5 h; series mostly up to 76.8 µM; also: top concentration of the series differs between compounds; % is scaled to controls: 0 for no effect and ±100 for the full control effect; nearly all actives have a fitted effect of over 45% in size
Outline: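 Cytotoxicity counter screen: CellTiter-Glo luminescence (30 min, room temperature) measured in the SBE-bla HEK 293T reporter wells after 5 hr compound treatment at 37 C and the 2 hr substrate step.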

[5] = qHTS assay to identify small molecule agonists of the TGF-beta/Smad signaling pathway (AID 1346859; active = well fitted activation curve with a large enough effect in the signal ratio in the repeat runs, not every such curve was filed as active; the % refers to the signal ratio; also: % is scaled to controls: 0 for no effect and ±100 for the full control effect); details: SBE-bla HEK293T, TGF-beta/Smad beta-lactamase reporter, 5 h; series mostly up to 76.8 µM
Outline: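 Beta-lactamase reporter activity downstream of Smad binding elements was measured in stably transfected HEK 293T cells; compounds were incubated for 5 hr, substrate for 2 hr at room temperature.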

[6] = Human pregnane X receptor (PXR) small molecule agonists, qHTS cell viability counter screen (AID 1346977); details: PXR-Luc HepG2 viability, CellTiter-Fluor, 24 h; series mostly up to 92.4 µM; also: nearly all actives have a fitted effect of over 50% in size; also: potency is read from the fitted curve at half-maximal effect
Outline: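 After a 5hr pre-incubation, PXR-Luc HepG2 cells received compounds plus positive control in DMSO and were kept 24hr at 37C. Cell viability was quantified by fluorescence from CellTiter-Fluor added for the final hour.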

[7] = Caspase-3/7 induction in HepG2 cells by small molecules, qHTS assay (AID 1346978); details: HepG2 caspase-3/7 activation, Caspase-Glo luminescence, 17 h; series mostly up to 92.4 µM; also: % is scaled to controls: 0 for no effect and ±100 for the full control effect; nearly all actives have a fitted effect of over 15% in size
Outline: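 Wild-type HepG2 cells (2,000/well) were settled 5 h at 37 C, 5% CO2, then exposed to compounds in DMSO for 17 h. Caspase-3/7 activity was read by luminescence 30 min after adding Caspase-Glo 3/7 reagent at room temperature.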

[8] = Caspase-3/7 induction in CHO-K1 cells by small molecules, qHTS cell viability counter screen (AID 1346979); details: CellTiter-Fluor fluorescence, 17 h; series mostly up to 92.4 µM; also: nearly all actives have a fitted effect of over 35% in size; also: potency is read from the fitted curve at half-maximal effect
Outline: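 Multiplexed with Caspase-Glo 3/7 in CHO-K1 cells, this counter screen added CellTiter-Fluor after 16hr of compound exposure and recorded fluorescence 1hr later.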

[9] = Caspase-3/7 induction in CHO-K1 cells by small molecules, qHTS assay (AID 1346980); details: CHO-K1 caspase-3/7 induction, Caspase-Glo luminescence, 17 h; series mostly up to 92.4 µM; also: % is scaled to controls: 0 for no effect and ±100 for the full control effect; nearly all actives have a fitted effect of over 15% in size
Outline: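 Wild-type cells were seeded at 1,500 per well and settled 5 hr at 37 C, 5% CO2, then exposed to DMSO-dissolved compounds for 17 hr. Caspase-Glo 3/7 reagent was added, and luminescence was read after 30min at room temperature.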

[10] = Caspase-3/7 induction in HepG2 cells by small molecules, qHTS cell viability counter screen (AID 1346981); details: CellTiter-Fluor fluorescence, 17 h; series mostly up to 92.4 µM; also: % is scaled to controls: 0 for no effect and ±100 for the full control effect; nearly all actives have a fitted effect of over 30% in size
Outline: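 Treatment of HepG2 cells with DMSO-delivered compounds ran 16 hr at 37 C following a 5-hr pre-incubation of 2,000 cells/well. CellTiter-Fluor fluorescence, read after 1 hr, served as the viability measure in a qHTS format.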

[11] = target: Cytochrome P450 2D6 (Homo sapiens) (UniProt P10635); assay: Cytochrome P450 Family 2 Subfamily D Member 6 (CYP2D6) small molecule antagonists: luciferase reporter qHTS assay (AID 1671196); details: P450-Glo CYP2D6 enzyme assay, luciferin luminescence, 1 h; series mostly up to 115 µM; also: potency is read from the fitted curve at half-maximal effect; nearly all actives have a fitted effect of over 50% in size
Cytochrome P450 2D6 (Homo sapiens), sequence (P10635 whole entry, looked up): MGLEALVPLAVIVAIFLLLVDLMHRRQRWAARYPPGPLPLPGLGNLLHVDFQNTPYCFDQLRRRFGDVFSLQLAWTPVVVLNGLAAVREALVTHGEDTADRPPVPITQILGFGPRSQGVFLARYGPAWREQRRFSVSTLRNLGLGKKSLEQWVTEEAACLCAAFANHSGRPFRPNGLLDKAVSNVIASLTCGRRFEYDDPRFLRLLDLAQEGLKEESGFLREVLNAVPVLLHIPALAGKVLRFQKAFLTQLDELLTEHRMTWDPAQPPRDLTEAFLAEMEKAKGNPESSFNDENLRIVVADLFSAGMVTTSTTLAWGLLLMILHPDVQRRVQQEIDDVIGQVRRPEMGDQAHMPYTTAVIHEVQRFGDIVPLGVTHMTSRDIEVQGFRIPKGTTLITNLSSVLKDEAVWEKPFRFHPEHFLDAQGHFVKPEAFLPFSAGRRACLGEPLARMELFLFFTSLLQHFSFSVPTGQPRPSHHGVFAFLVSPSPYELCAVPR
Outline: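 Chemicals tested for interference with CYP2D6 activity; proluciferin substrate, NADPH regeneration, 1 h at room temperature, luminescent detection.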

[12] = target: Thyrotropin-releasing hormone receptor (Homo sapiens) (UniProt P34981); assay: qHTS assay to identify small molecule antagonists of the thyrotropin-releasing hormone receptor (TRHR) signaling pathway (AID 1346877; active = well fitted inhibition curve with a large enough effect in the repeat runs, not every such curve was filed as active; also: % is scaled to controls: 0 for no effect and ±100 for the full control effect); details: TRHR-HEK293, TRH-induced calcium fluorescence, antagonist mode; series mostly up to 51.3 µM
Thyrotropin-releasing hormone receptor (Homo sapiens), sequence (P34981 whole entry, looked up): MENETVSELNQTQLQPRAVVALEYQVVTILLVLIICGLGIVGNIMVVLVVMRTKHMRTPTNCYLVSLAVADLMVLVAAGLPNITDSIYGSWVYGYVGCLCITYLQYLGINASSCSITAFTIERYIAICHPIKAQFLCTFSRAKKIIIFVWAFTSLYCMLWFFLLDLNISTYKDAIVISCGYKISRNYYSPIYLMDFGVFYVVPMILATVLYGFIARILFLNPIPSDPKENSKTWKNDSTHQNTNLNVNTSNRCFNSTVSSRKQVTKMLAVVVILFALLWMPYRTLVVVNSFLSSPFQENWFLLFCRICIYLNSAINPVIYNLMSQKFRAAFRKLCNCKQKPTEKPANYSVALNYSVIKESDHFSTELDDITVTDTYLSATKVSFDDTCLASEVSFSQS
Outline: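 Overnight-plated (18 h, 37 °C) HEK293 cells expressing TRHR were dye-loaded 2 h, treated with compound, then stimulated with TRH at 1 nM final. Fluorescence intensity was captured every second for 3 min.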

[13] = target: Thyrotropin-releasing hormone receptor (Homo sapiens) (UniProt P34981); assay: qHTS assay to identify small molecule agonists of the thyrotropin-releasing hormone receptor (TRHR) signaling pathway (AID 1346891; calls by dose curve;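 also: HEK293 cells expressing TRHR with calcium dye readout; % is scaled to controls: 0 for no effect and ±100 for the full control effect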); details: TRHR-HEK293 calcium fluorescence, agonist mode; series mostly up to 57.6 µM
Outline: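 Overnight-plated (18 h, 37 °C, 5% CO2) TRHR-Hek293 cells; 2 h calcium dye at 37 °C; compound in DMSO; 3-min kinetic fluorescence read.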

[14] = target: Nuclear receptor subfamily 1 group I member 2 (Homo sapiens) (UniProt O75469); assay: Human pregnane X receptor (PXR) small molecule agonists, qHTS assay (AID 1346982); details: PXR-Luc HepG2, CYP3A4 luciferase reporter, 24 h; series mostly up to 92.4 µM; also: nearly all actives have a fitted effect of over 35% in size; also: potency is read from the fitted curve at half-maximal effect
Nuclear receptor subfamily 1 group I member 2 (Homo sapiens), sequence (O75469 whole entry, looked up): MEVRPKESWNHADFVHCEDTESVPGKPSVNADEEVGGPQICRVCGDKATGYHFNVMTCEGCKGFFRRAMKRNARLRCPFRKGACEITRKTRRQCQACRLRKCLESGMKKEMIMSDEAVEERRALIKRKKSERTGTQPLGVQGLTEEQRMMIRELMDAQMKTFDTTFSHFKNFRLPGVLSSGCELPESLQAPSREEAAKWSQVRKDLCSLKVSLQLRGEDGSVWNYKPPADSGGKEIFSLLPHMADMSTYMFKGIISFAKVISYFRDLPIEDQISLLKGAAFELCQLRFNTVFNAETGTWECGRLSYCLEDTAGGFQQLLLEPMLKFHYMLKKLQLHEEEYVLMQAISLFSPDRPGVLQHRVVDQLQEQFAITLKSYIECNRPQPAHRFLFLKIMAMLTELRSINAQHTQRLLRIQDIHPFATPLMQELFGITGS
Outline: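 Stable HepG2 line reporting PXR-mediated CYP3A4 expression via luciferase. Treatment: 24 hr with compounds in DMSO at 37 C. Detection: ONE-Glo luminescence.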

[15] = target: Progesterone receptor (Homo sapiens) (UniProt P06401); assay: qHTS assay to identify small molecule agonists of the progesterone receptor (PR) signaling pathway (AID 1346784; calls by dose curve; also: % is scaled to controls: 0 for no effect and ±100 for the full control effect; nearly all actives have a fitted effect of over 30% in size); details: PR-UAS-bla HEK293T, beta-lactamase FRET ratio, 16 h; series mostly up to 92.4 µM
Progesterone receptor (Homo sapiens), sequence (P06401 whole entry, looked up): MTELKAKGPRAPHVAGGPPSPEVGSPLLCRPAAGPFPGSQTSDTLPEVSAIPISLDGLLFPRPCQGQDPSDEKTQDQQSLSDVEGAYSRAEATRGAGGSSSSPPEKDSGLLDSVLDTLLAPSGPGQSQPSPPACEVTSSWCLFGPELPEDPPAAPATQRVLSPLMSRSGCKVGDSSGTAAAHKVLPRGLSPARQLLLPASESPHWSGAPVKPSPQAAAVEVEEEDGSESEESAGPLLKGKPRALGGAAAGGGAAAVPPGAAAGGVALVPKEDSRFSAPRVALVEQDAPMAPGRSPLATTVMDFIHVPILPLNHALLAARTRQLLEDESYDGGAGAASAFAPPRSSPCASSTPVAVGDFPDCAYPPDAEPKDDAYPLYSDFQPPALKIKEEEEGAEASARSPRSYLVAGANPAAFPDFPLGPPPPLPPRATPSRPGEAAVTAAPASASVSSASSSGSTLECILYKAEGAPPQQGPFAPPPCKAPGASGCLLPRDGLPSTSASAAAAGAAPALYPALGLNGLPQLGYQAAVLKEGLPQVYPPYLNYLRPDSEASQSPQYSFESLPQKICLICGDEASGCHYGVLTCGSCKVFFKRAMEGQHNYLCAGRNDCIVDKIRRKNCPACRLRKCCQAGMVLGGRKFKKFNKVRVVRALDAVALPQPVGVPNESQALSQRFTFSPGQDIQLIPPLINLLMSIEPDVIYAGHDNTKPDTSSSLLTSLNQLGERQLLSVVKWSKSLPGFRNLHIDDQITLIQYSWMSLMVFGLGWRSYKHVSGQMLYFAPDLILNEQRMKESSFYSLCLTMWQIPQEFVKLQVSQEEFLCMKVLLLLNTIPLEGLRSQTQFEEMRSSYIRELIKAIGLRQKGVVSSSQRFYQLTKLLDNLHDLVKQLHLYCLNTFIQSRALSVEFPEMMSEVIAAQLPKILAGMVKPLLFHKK
Outline: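 Seed PR-UAS-bla HEK 293T cells (2% charcoal-stripped FBS), incubate 6 hr at 37C; add compounds in DMSO, 16 hr at 37C; add LiveBLAzer B/G substrate, 2 hr RT; read fluorescence intensity.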

[16] = target: Nuclear receptor subfamily 1 group I member 2 (Homo sapiens) (UniProt O75469); assay: CYP3A4 induction through human pregnane X receptor (PXR) by small molecules, qHTS assay (AID 1346984); details: DPX-2 HepG2 PXR, CYP3A4-luciferin luminescence, 24 h; series mostly up to 46.1 µM; also: % is scaled to controls: 0 for no effect and ±100 for the full control effect; nearly all actives have a fitted effect of over 40% in size
Outline: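 After 24 h at 37C with compound, DPX-2 cells (HepG2, co-transfected PXR response element and CYP3A4 promoter-luciferase) got 3uM final P450-Glo Luciferin-IPA for 3 h; One-Glo luminescence followed.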

[17] = target: Nuclear receptor subfamily 1 group I member 2 (Homo sapiens) (UniProt O75469); assay: Human pregnane X receptor (PXR) activation by small molecules, qHTS assay (AID 1346985); details: DPX-2 HepG2 CYP3A4-luciferase, 24 h; series mostly up to 38.3 µM; also: % is scaled to controls: 0 for no effect and ±100 for the full control effect; nearly all actives have a fitted effect of over 40% in size
Outline: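 DPX-2 cells (HepG2 co-transfected with a PXR response element and a CYP3A4-promoter luciferase construct) were seeded at 2,000 per well, rested 5 hr at 37C, then exposed to DMSO-dissolved compounds for 24 hr. Activation was read as luciferase luminescence.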

[18] = qHTS assay to identify small molecule agonists of the progesterone receptor (PR) signaling pathway - cell viability counter screen (AID 1346799; calls by dose curve; also: % is scaled to controls: 0 for no effect and ±100 for the full control effect; nearly all actives have a fitted effect of over 45% in size); details: PR-UAS-bla HEK293T viability, CellTiter-Glo luminescence, 16 h; series mostly up to 92.4 µM
Outline: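 Using the same plates as the PR reporter screen, HEK293T PR-UAS-bla cells received compounds for 16 hr at 37C and were then lysed with CellTiter-Glo; luminescence was read 30 min later at room temperature.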

[19] = target: Progesterone receptor (Homo sapiens) (UniProt P06401); assay: qHTS assay to identify small molecule antagonists of the progesterone receptor (PR) signaling pathway (AID 1346795; active = well fitted inhibition curve with a large enough effect in the signal ratio in the repeat runs, not every such curve was filed as active; the % refers to the signal ratio; also: % is scaled to controls: 0 for no effect and ±100 for the full control effect); details: PR-UAS-bla HEK293T, beta-lactamase FRET ratio, 16 h; series mostly up to 92.4 µM
Outline: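 Screening used a GripTite HEK293T line with PR-responsive UAS-beta-lactamase. Cells were challenged with compound in the presence of 1 nM R5020 final for 16 hr at 37C; B/G FRET substrate, 2 hr room temperature, fluorescence.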

[20] = target: Nuclear receptor subfamily 1 group I member 2 (Rattus norvegicus) (UniProt Q9R1A7); assay: Rat pregnane X receptor (rPXR) activation by small molecules, qHTS assay (AID 1346983); details: rPXR luciferase reporter cells, One-Glo luminescence, 24 h; max activation: stronger effect = higher value; also: % is scaled to controls: 0 for no effect and ±100 for the full control effect; nearly all actives have a fitted effect of over 20% in size
Nuclear receptor subfamily 1 group I member 2 (Rattus norvegicus), sequence (Q9R1A7 whole entry, looked up): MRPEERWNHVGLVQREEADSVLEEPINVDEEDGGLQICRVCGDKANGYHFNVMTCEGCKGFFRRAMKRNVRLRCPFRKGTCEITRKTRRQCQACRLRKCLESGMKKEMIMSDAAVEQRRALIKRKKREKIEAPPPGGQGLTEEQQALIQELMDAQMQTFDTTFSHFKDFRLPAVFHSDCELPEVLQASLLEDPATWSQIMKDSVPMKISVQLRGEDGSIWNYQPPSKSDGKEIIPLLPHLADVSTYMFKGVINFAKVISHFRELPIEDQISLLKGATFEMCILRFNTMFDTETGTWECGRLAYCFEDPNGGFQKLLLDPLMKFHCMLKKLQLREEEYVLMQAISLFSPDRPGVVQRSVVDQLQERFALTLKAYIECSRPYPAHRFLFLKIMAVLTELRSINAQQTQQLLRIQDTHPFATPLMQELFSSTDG
Outline: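 Cell-based rPXR luciferase reporter assay, 2,000 cells per well, rested 5hr at 37 C before compound addition in DMSO, then 24 hr at 37 C. One-Glo reagent was added and luminescence read after 30 min at room temperature.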

CC(=O)[C@@]1(O)CC[C@H]2[C@@H]3C[C@H](C)C4=CC(=O)CC[C@]4(C)[C@H]3CC[C@@]21C
active: Potency [11] 34.7 µM
inactive: Potency [1] | Potency [2] | Potency [3] | Potency [4] | outcome [5] | Potency [6] | outcome [7] | Potency [8] | Potency [9] | Potency [10]

O=[N+]([O-])c1cc[n+]([O-])cc1
inactive: Potency [2] | Potency [4] | outcome [5] | outcome [12] | Potency [13] | outcome [7] | Potency [14]
active: Potency [1] 68.6 µM | Potency [6] 54.5 µM | Potency [8] 38.6 µM | Potency [11] 35.6 µM

c1ccc(OCc2ccc(CCCN3CCOCC3)cc2)cc1
inactive: outcome [15] | Potency [3] | Potency [4] | outcome [5] | outcome [12] | Potency [13] | outcome [7] | Potency [9] | Potency [10] | Potency [16] | Potency [17]
active: Potency [14] 2.37 µM | Potency [11] 15.5 µM

O=C(Cl)c1ccc([N+](=O)[O-])cc1
inactive: Potency [1] | Potency [18] | Potency [3] | Potency [4] | outcome [5] | outcome [12] | Potency [13] | Potency [6] | outcome [7] | Potency [8] | Potency [9]

CC(C)(C)c1cc(O)c(C(C)(C)C)cc1O
inactive: outcome [15] | Potency [3] | Potency [4] | outcome [5] | Potency [13] | Potency [9]

Oc1ccc(Cc2ccccc2)cc1
active: Potency [14] 56.6 µM
inactive: Potency [1] | Potency [3] | Potency [4] | outcome [5] | outcome [12] | Potency [13] | Potency [6] | Potency [9] | Potency [10]

Oc1ccc(C(O)CNCCCCCCNCC(O)c2ccc(O)c(O)c2)cc1O (configuration not stated)
inactive: outcome [15] | Potency [19] | Potency [18] | Potency [3] | Potency [4] | outcome [5] | outcome [12] | Potency [13] | Potency [6] | Potency [9] | Potency [10] | Potency [14] | max activation [20] -3.6% | Potency [16] | Potency [17]
